Among the data in PubChem BioAssay AID1159580 (chemical genetic matrix, 2015) are normalized growth values, retold here.

Among all 5,500 compounds or so, about 2,000 (36%) were called active. Roughly 18% stayed inconclusive and do not appear here. This is one part of the list. Unmarked numbers belong to inactive results. Cut-off read from the data, not from the text of the source: active = normalized growth mostly below about 0.91 (no sharp cut-off); inconclusive = no clear call, values can overlap the other calls; inactive = mostly above about 0.92.

The assay in a line: chemical genetic growth profiling, strain panel (AID 1159580).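 Note: tested at 20 µM; growth read once vehicle control cultures reached saturation at 30 °C; 1 = growth at the plate median or of vehicle wells; lower values mean less growth of the strain.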 The settings on record: S. cerevisiae deletion strains, growth OD.

Consider `CC(C)NC[C@@H](O)c1ccc(O)c(O)c1`, for which the normalized growth runs as follows: (locus YAL013W, strain DEP1, stronger effect = lower value) 0.974; (locus YAL040C, strain CLN3, stronger effect = lower value) 1.03; (locus YCL061C, strain MRC1 (second series), stronger effect = lower value) 0.996; (locus YDR150W, strain NUM1, stronger effect = lower value) 1; (locus YDR363W, strain ESC2, stronger effect = lower value) 1; (locus YER002W, strain NOP16, stronger effect = lower value) 0.984. For the same molecule, the normalized growth is, setting by setting: (locus YGR078C, strain PAC10, stronger effect = lower value) 0.99; (locus YJR075W, strain HOC1, stronger effect = lower value) 1.12 [resistant] (active); (locus YMR307W, strain GAS1, stronger effect = lower value) 1.1 [resistant] (active); (locus YNL175C, strain NOP13, stronger effect = lower value) 0.984; (locus YNL197C, strain WHI3, stronger effect = lower value) 0.985; (locus YNL224C, strain SQS1, stronger effect = lower value) 0.997. Besides, the normalized growth is 1.01 (locus YNL322C, strain KRE1, stronger effect = lower value); 1.04 (locus YOR083W, strain WHI5 (second series), stronger effect = lower value); 0.998 (locus YPL241C, strain CIN2, stronger effect = lower value).
